High-throughput results (PubChem)
Rows were chosen to be rich in hits. Some 7.5% of all compounds tested hit in one or more screens of this group.
NPC1 prom act – qHTS Assay for NPC1 Promoter Activators; 320,000 tested, 2.4% active; Huh7 NPC1 promoter luciferase reporter, 24 h; Potency, µM (doses to about 9.22 µM), without a hit: top-dose activation, hits mostly activators; also: % of control where 0% means no effect; nearly all actives have a fitted effect of over 60% in size
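Compounds in DMSO were transferred onto Huh7 NPC1-luciferase reporter cells pre-incubated 2 h; after 24 h at 37 °C, Amplite reagent was dispensed and luminescence recorded 10 min later.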
ELG1 genotoxic – qHTS screen for small molecules that induce genotoxicity in human embryonic kidney (HEK293T) cells expressing luciferase-tagged ELG1; HEK293T ELG1-luciferase reporter, luminescence, 16 h; Potency, µM (top dose mostly 46 µM), for the others: at the top dose activity change, positive = activation, actives largely listed as activators; 330,000 tested, 1.3% active; AID 504466, 2011; also: % of control where 0% means no effect; nearly all actives have a fitted effect of over 60% in size
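Step 1: seed 2,000 HEK293T ELG1-luciferase cells per well. Step 2: add compound or DMSO, incubate 16 hr at 37 °C. Step 3: ONE-Glo, 30 min at room temperature, read luminescence.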
Rab9 promoter act – qHTS Assay for Rab9 Promoter Activators; Huh7 Rab9 promoter-luciferase reporter, luminescence, 24 h; 320,000 tested, 2.8% active; Potency, µM (titrated, usually from 9.22 µM), for inactives: at the highest dose activation, negative = inhibition, hits mostly activators; also: % of control where 0% means no effect; nearly all actives have a fitted effect of over 60% in size
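Huh7 reporter line, Rab9 promoter upstream of luciferase. Compound exposure 24 h at 37 °C in reduced-serum medium with 10% FBS. Read-out: luminescence.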
SMN2 splice up – qHTS Assay for Enhancers of SMN2 Splice Variant Expression; HEK293 SMN2-luciferase splicing reporter, luminescence, 30-36 h; Potency, µM (top dose mostly 46.1 µM), without a hit: at the highest dose activity change, positive = activation, hits mostly activators; 210,000 tested, 2.8% active; AID 1458, 2008; also: % of control where 0% means no effect; nearly all actives have a fitted effect of over 55% in size
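HEK293 cells carry an SMN2 […]–luciferase reporter in which exon 7 inclusion puts luciferase in frame. Cells were plated 10-12 h before compound addition, then incubated 30-36 h at 37C. ONE-Glo luminescence was read; sodium butyrate at 4.5 mM final served as control.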
FLuc counter – qHTS profiling assay for firefly luciferase inhibitor/activator using purifed enzyme and Km concentrations of substrates (counterscreen for miR-21 project); AID 588342, 2011; Potency, µM (doses to about 57.5 µM), for inactives: at the top dose activity change, negative = inhibition, actives largely listed as inhibitors; purified FLuc, Km substrates, luminescence inhibition; 360,000 tested, 6.9% active;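 also: plate controls were vehicle for no effect and reference inhibitor for full effect; nearly all actives have a fitted effect of over 55% in size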
Target sequence (P08659 whole entry, looked up): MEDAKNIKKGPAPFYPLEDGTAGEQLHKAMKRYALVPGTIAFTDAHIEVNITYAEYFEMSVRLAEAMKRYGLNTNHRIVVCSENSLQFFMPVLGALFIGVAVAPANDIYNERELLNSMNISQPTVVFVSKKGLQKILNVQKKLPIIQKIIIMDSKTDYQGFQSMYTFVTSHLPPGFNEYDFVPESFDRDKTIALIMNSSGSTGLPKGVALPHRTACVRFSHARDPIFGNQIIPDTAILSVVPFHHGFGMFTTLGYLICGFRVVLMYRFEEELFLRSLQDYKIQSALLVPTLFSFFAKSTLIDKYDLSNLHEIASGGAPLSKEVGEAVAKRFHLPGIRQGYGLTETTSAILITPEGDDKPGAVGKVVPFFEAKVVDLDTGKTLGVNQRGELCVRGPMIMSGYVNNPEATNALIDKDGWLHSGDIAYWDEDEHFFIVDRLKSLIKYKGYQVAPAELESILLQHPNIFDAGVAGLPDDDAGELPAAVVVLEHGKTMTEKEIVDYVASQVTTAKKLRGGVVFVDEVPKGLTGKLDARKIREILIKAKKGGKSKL
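Purified P. pyralis luciferase (10nM final) with 10uM D-luciferin and 10uM ATP (Km levels) in 50mM Tris acetate pH 7.5, 10mM Mg acetate, 0.01% Tween-20, 0.05% BSA; qHTS 6-point titration, ~60 µM downward; luminescence read.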
Numbers without * were called inactive; ? = inconclusive; . = no result given; [ ] = another dose, or the depositor's remark. Calls follow the shape of the dose curve; as a rule, active = well fitted curve in the direction sought with a large enough effect; inconclusive = small, poorly fitted or top-dose-only effect, or another doubt; inactive = no such curve, though single readings can be large; an effect the other way counts as inactive or inconclusive. Potency is read from the fitted curve at half-maximal effect.

SMILES	NPC1 prom act	ELG1 genotoxic	Rab9 promoter act	SMN2 splice up	FLuc counter
Fc1ccccc1/C=N/n1cnnc1	-1.7%	-1.1%	-4.7%	-15.2%	6.1%
Cc1ccc(Nc2cc(-c3ccccc3)nc(C)n2)cc1	.	.	.	.	23.9µM*
Cn1c(=O)c2cn(-c3ccc4c(c3)OCCO4)cc2n(C)c1=O	?	11.2µM*	?	?	?
Cc1c(C(=O)Nc2cccc(C(F)(F)F)c2)oc2ccc3c(c12)C(=O)CC(C)(C)O3	.	.	.	.	3.38µM*
CC1CCC(=C(C#N)c2nc(-c3cc4ccccc4oc3=O)cs2)CC1 (stereo not given)	3.55µM*	6.51µM*	3.98µM*	?	2.69µM*
CC(C)N(C(=O)CN1C(=O)C(=O)c2ccccc21)c1ccccc1	-0.4%	0.3%	1.1%	-2.6%	-2.2%
O=C(CCCc1ccccn1)c1ccccc1	.	.	.	2.82µM*	.
COc1ccc(C(=O)c2sc(Nc3ccccc3)nc2N)cc1	7.7%	1.8%	18.9%	.	-17.7%
Cc1ccccc1-c1nc(Cc2ccccc2)no1	?	?	?	?	12µM*
Cc1occc1C(=O)N/N=C/C1=C(N2CCOCC2)C(=C\c2ccc(Cl)cc2Cl)/CC1	0.6%	7.6%	0.7%	23.9%	2.5%
COc1ccc(C(=O)NCC(=O)OCC(=O)NCc2ccc3c(c2)OCO3)cc1	.	0.6%	.	.	.
CCC(C)(NC(=O)c1cccc(N2C(=O)CSC2c2ccccc2)c1)C(=O)Nc1ccccc1C (stereo not given)	-1.6%	1.7%	1.7%	2.8%	-0.4%
Cc1c(C(=O)OCC(=O)c2ccc3c(c2)OCCO3)oc2ccccc12	12.4%	6.7%	22.5%	-11.2%	9.53µM*
COc1ccc(/C=N/NC(=O)c2cc(C34CC5CC(CC(C5)C3)C4)[nH]n2)cc1OC	-5.0%	3.1%	-3.2%	5.3%	?
Cc1ccc(-c2cc(=O)c3ccccc3[nH]2)cc1	19.5%	10.2%	?	12.2%	19µM*
CC(C)(C)C(=O)Nc1cc2nn(-c3ccccc3)nc2cc1Cl	-13.3%	?	-16.5%	-95.5%	0.0757µM*
CCOC(=O)c1c(C)[nH]c(C(=O)N(C)Cc2cccc(OC)c2OC)c1C	4.8%	0.0%	-2.8%	.	-0.4%
Cc1cccc(C)c1Nc1nc2ccccc2o1	-1.9%	-7.3%	-3.2%	-15.1%	4.8%
N#Cc1ccc(CSc2ccccn2)c(Cl)c1	19.2%	7.4%	15.6%	.	-28.4%
Nc1c(-c2cccc(Cl)c2)cnc2c(-c3ccccc3)cnn12	1.26µM*	?	?	.	4.26µM*
Nc1ccc(-c2nc3ccc([N+](=O)[O-])cc3[nH]2)cc1	2.24µM*	3.66µM*	1.41µM*	3.55µM*	3.38µM*
CCOCCCNC(=O)c1cc2c(=O)n(C)c3ccccc3c2n1C	.	.	.	5.4%	-7.8%
CCOC(=O)CNC(=O)c1sc(NC(=O)c2cccc(F)c2)nc1C	7.6%	?	14.4%	18.2%	21.3µM*
Cc1ccccc1C(=O)Nc1cccc(C(=O)Nc2ccccc2C(=O)O)c1	-1.5%	-2.9%	-2.9%	.	26.9µM*
O=C(Nc1ccccc1C(=O)O)c1cccc(NC(=O)c2ccccc2Cl)c1	3.6%	-2.0%	9.6%	.	19µM*
SMILES	NPC1 prom act	ELG1 genotoxic	Rab9 promoter act	SMN2 splice up	FLuc counter
O=C(O)CSC(=S)N1CCCC1	-1.6%	-1.9%	-2.0%	.	-2.6%
COc1ccc(CSC2=C(C#N)C(=O)NC3(CCCCC3)S2)cc1	.	.	.	-3.9%[9.22 µM]	.
CCOc1ccc(C(=O)Nc2ccc(-c3nc4cc(C)ccc4o3)cc2)cc1	.	.	.	.	-13.6%
COc1cc(/C=N/Nc2nc(N3CCCCC3)nc(N3CCCCC3)n2)ccc1OC(=O)c1ccco1	-1.8%	-0.1%	-0.2%	0.1%	0.6%
COc1ccc(-c2nc3n(c2C)CCC3)cc1	22.1%	14.0%	18.2%	.	?
COc1ccccc1-c1ccc(NC2CCCC2)nn1	26.4%	?	?	11.2µM*	13.5µM*
CCC(=O)c1ccc(N2CCN(C(=O)c3cccc(F)c3)CC2)c(F)c1	-7.3%	0.1%	-2.7%	-22.8%	-2.9%
CC(=O)Nc1nc(-c2ccc(Cl)cc2)ns1	?	16.6%	3.98µM*	?	10.7µM*
Cn1c(=O)n(C)c2cc(/C=C3/NC(=O)N(Cc4ccccc4)C3=O)ccc21	-0.5%	9.2µM*	-5.7%	7.3%	-0.3%
Cc1cc(C(=O)CSc2cccc[n+]2[O-])c(C)n1-c1ccc(Br)cc1	26.4%	?	23.9%	-41.9%	15.1µM*
COCCn1c(=O)c(-c2ccc(OC)cc2)nc2cnc(OC)nc21	.	.	.	3.3%	.
CCN(C(=O)c1cnc2scc(C)n2c1=O)c1ccccc1C	-0.6%	9.9%	-5.5%	-7.6%	2.9%
Cc1ccc(C(=O)NCCc2cccs2)cc1	0.316µM*	?	0.1µM*	0.501µM*	0.849µM*
O=C(Nc1nnc(SCC(=O)N2CCCCC2)s1)c1ccccc1F	12.1%	10.3%	16.7%	.	23.9µM*
FC(F)(F)c1cccc(-c2ccc(-c3csnn3)o2)c1	10.0%	13.9%	?	-15.5%	16.9µM*
COCCn1c(C)cc(C2=NNC(=Nc3ccc(OC)cc3)SC2)c1C	-1.8%	-2.0%	?	10.6%	?
CN(C(=O)CSc1nnc(Cc2cccc3ccccc23)n1N)C1CCS(=O)(=O)C1 (stereo not given)	-2.8%	-2.3%	-6.1%	?	-0.4%
COc1ccccc1NC(=O)COC(=O)c1cc2ccccc2cc1O	-0.4%	3.6%	0.4%	.	0.4%
O=C1OC(Cc2ccccn2)C(O)=C1C1=NCCCCN1 (stereo not given)	2.24µM*	?	2.24µM*	10µM*	?
Cc1ccc(NC(=O)c2cnc(SCC(=O)N3CCOCC3)n(C)c2=O)cc1C	.	.	.	.	15.1µM*
CN1C(=O)/C(=C/c2ccccc2Cl)Sc2ccc(C(=O)N3CCCC3)cc21	-2.3%	-0.4%[9.26 µM]	-0.1%	.	?
C/C(=N\NC(=O)C1=NNC(=O)C1C)c1cccs1 (stereo not given)	?	?	3.98µM*	?	?
CCOC(=O)c1cnc2c(ccc3ccccc32)c1Nc1ccc(C(C)=O)cc1	.	.	.	-2.6%	-12.2%
